{"source": "the supplement of paper PMC8540655", "test_system": "Aedes aegypti larvae", "assay": "larval motility relative to same well at 0 h (fraction); higher = more motile (less active compound), active = 0.4 or less", "conditions": "10 µM", "in_short": "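Compounds at 10 µM (1% v/v DMSO) were applied to about 10 Aedes aegypti larvae per well in 100 µL, with every plate including solvent and larvicide control wells. Motility movies were taken with INVAPP at 0, 2 and 24 h, and results are medians of three independent larval batches. Relative motility is each well's score expressed as a fraction of its own first score.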", "note": "Values without a mark were called inactive.", "data": [{"smiles": "COc1ccc2sc3c(c2c1)NC(C)CNC3=O", "note": "(centres undefined)", "values": [{"measurement": "larval motility", "setting": "2 h", "value": 0.748}, {"measurement": "larval motility", "setting": "24 h", "value": 0.959}]}, {"smiles": "NC(=O)C(c1ccccc1)(c1ccccc1)[C@H]1CCCN(CCc2ccc3c(c2)CCO3)C1", "values": [{"measurement": "larval motility", "setting": "2 h", "value": 0.612}, {"measurement": "larval motility", "setting": "24 h", "value": 0.78}]}, {"smiles": "CC(C)(C)c1cc(C(=O)/C(C#N)=N/Nc2cccc(Cl)c2)no1", "values": [{"measurement": "larval motility", "setting": "2 h", "value": 1.14}, {"measurement": "larval motility", "setting": "24 h", "value": 1.21}]}, {"smiles": "COc1ccc(SCC(=O)N2c3ccccc3Sc3ccccc32)cc1", "values": [{"measurement": "larval motility", "setting": "2 h", "value": 0.631}, {"measurement": "larval motility", "setting": "24 h", "value": 1.01}]}, {"smiles": "O=c1nc(N2CCN(CC3CCCCC3)CC2)sc2c([N+](=O)[O-])cc(C(F)(F)F)cc12", "values": [{"measurement": "larval motility", "setting": "2 h", "value": 0.712}, {"measurement": "larval motility", "setting": "24 h", "value": 1.04}]}, {"smiles": "NC(=S)N/N=C/c1ncccc1N", "values": [{"measurement": "larval motility", "setting": "2 h", "value": 0.987}, {"measurement": "larval motility", "setting": "24 h", "value": 0.773}]}, {"smiles": "COc1c(F)c(F)cc2c(=O)c(C(=O)O)cn(C3CC3)c12", "values": [{"measurement": "larval motility", "setting": "2 h", "value": 0.765}, {"measurement": "larval motility", "setting": "24 h", "value": 1.08}]}, {"smiles": "CCN(CC)CCCC(C)Nc1ccnc2cc(Cl)ccc12", "note": "(centres undefined)", "values": [{"measurement": "larval motility", "setting": "2 h", "value": 0.715}, {"measurement": "larval motility", "setting": "24 h", "value": 0.484}]}, {"smiles": "C[C@H](NC(CC(=O)c1ccccc1C(F)(F)F)C(=O)O)c1ccccc1", "note": "(some centres undefined)", "values": [{"measurement": "larval motility", "setting": "2 h", "value": 0.873}, {"measurement": "larval motility", "setting": "24 h", "value": 0.674}]}, {"smiles": "COc1ccc2cc3[n+](cc2c1OCCN(CCn1cncn1)Cc1ccc(F)cc1F)CCc1cc2c(cc1-3)OCO2", "values": [{"measurement": "larval motility", "setting": "2 h", "value": 0.821}, {"measurement": "larval motility", "setting": "24 h", "value": 0.778}]}, {"smiles": "C[C@@H](c1nc(-c2ccc(C#N)cc2)cs1)[C@](O)(Cn1cncn1)c1ccc(F)cc1F", "values": [{"measurement": "larval motility", "setting": "2 h", "value": 0.723}, {"measurement": "larval motility", "setting": "24 h", "value": 0.498}]}, {"smiles": "CC1=C(/C=C/C(C)=C/C=C/C(C)=C/C(=O)Nc2ccc(O)cc2)C(C)(C)CCC1", "values": [{"measurement": "larval motility", "setting": "2 h", "value": 0.95}, {"measurement": "larval motility", "setting": "24 h", "value": 0.595}]}, {"smiles": "C=CCc1cc(Cc2cnc(N)nc2N)cc(OC)c1O", "values": [{"measurement": "larval motility", "setting": "2 h", "value": 1.05}, {"measurement": "larval motility", "setting": "24 h", "value": 1.18}]}, {"smiles": "CC(Cc1ccccc1)C(=O)Nc1ccc(Cl)cc1C(=O)O", "note": "(centres undefined)", "values": [{"measurement": "larval motility", "setting": "2 h", "value": 1.32}, {"measurement": "larval motility", "setting": "24 h", "value": 1.05}]}, {"smiles": "O=S(=O)(Nc1ccccc1)c1ccc(NC(=S)Nc2ccccc2)cc1", "values": [{"measurement": "larval motility", "setting": "2 h", "value": 0.779}, {"measurement": "larval motility", "setting": "24 h", "value": 0.792}]}, {"smiles": "CSc1ccc2c(c1)C(N1CCN(C)CC1)Cc1ccccc1S2", "note": "(centres undefined)", "values": [{"measurement": "larval motility", "setting": "2 h", "value": 1.08}, {"measurement": "larval motility", "setting": "24 h", "value": 0.827}]}, {"smiles": "CN1CCN(Cc2ccc(-c3cnc4[nH]cc(-c5ccc6[nH]ccc6c5)c4c3)cc2)CC1", "values": [{"measurement": "larval motility", "setting": "2 h", "value": 0.696}, {"measurement": "larval motility", "setting": "24 h", "value": 0.967}]}]}
